Among the data in PubChem BioAssay (NCATS) are Potency, outcome and max response values, retold here.

A number with no mark means an inactive call. Records with an inconclusive call do not appear. Activity calls are given as the source filed them. The call rests on the fitted dose curve; in most records, active means well fitted curve in the direction sought with a large enough effect; inconclusive means small, poorly fitted or top-dose-only effect, or another doubt; inactive means no such curve, though single readings can be large; an effect the other way counts as inactive or inconclusive.

The nature of experiment [1]: Quantitative High-Throughput drug screen in 47 multiple myeloma cell lines against the NCATS MIPE library collection: KMS28BM_JCRB cell viability assay (AID 1919874). Further: nearly all actives have a fitted effect of over 35% in size. Further: potency means the concentration at half of the fitted maximal effect. Summed up:
(§1)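 Inhibition of viability over 48 h was scored by ATP content (CellTiter-Glo) in 500-cell wells. Zero and full viability were defined by media-only and DMSO-only wells.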

Experiment [2] can be described thus: Quantitative High-Throughput drug screen in 47 multiple myeloma cell lines against the NCATS MIPE library collection: KMS11_JCRBsus cell viability assay (AID 1919873). Further: nearly all actives have a fitted effect of over 50% in size. Further: potency means the concentration at half of the fitted maximal effect. Summed up:
as §1

Experiment [3] has as its target Cytochrome P450 3A4 (Homo sapiens) (UniProt P08684). As to the kind of experiment: qHTS for inhibitors of CYP3A4 against the NCATS DSHEA and TCM libraries (AID 1919971).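 Further: on the % scale 0 is the no-effect control and ±100 the full control effect; inhibition lowers luminescence from luciferin made by CYP3A4.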 Put shortly: (§2)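 Read-out is luminescence after P450-Glo detection (30 min, RT). Before that: 15 min compound–enzyme preincubation, then 30-45 min reaction with 1x NADPH regeneration solution, substrate concentration isoform-specific.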
A general note: In qHTS, concentration-response curves come from the screen itself.

Experiment [4] concerns the target Cytochrome P450 2C9 (Homo sapiens) (UniProt P11712). As to the kind of experiment: qHTS for inhibitors of CYP2C9 against the NCATS DSHEA and TCM libraries (AID 1919973). Further: potency means the concentration at half of the fitted maximal effect. From the text:
Assay Development and Screening Technology Laboratory (ADST)
National Center for Advancing Translational Sciences (NCATS), Rockville, MD
National Institute of Health (NIH), Bethesda, Maryland
Dietary Supplements and Natural Products have minor oversight of their safety and efficacy. We assembled a collection of Dietary Supplements and Natural Products (DSNP) as well as Traditional Chinese Medicinal (TCM) Plant extracts, which were screened against an in vitro panel of assays, including a liver cytochrome p450 enzyme panel, CAR/PXR signaling pathways, and P-gp transporter assays, to assess their activity. This pipeline facilitated the interrogation of Natural Product-Drug Interaction (NaPDI) through prominent metabolizing pathways. In addition, we compared the activity profiles of the DSNP/TCM substances with those of an approved drug collection. Many of the approved drugs have well-annotated mechanisms of action (MOA) while the MOAs for most of the DSNP and TCM samples remain unknown. Based on the premise that compounds with similar activity profiles tend to share similar targets or MOA, we clustered the library activity profiles to identify overlap with the NCATS Pharmaceutical Collection to predict the MOAs of the DSNP/TCM substances. Overall, we highlight four significant bioactivity profiles (measured by p-values) as examples of this prediction. To assess broad cytotoxicity, we employed screening against a HepG2 cell line. In addition, transporter-mediated drug interactions are utilized in the characterization of DDIs using a P-glycoprotein (P-gp) assays. To profile potential P-gp activity, a differential cell viability was measured against two cell lines: a parental KB-3-1 human cervical adenocarcinoma cell line and the drug-resistant subline KB-8-5-11 that overexpresses P-gp.
To this end, we profiled both collections for potential CAR and/or PXR activity, employing a previously published 1536-well qHTS assay.
[1] […]
9; Read; Luminescence; ViewLux plate reader. […]

Experiment [5] in a line: KB-3-1 P-gp reporter qHTS against the NCATS DSHEA and TCM libraries (AID 1919975). Further: 0% is about no effect. Summed up:
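Parental KB-3-1 human cervical adenocarcinoma cells (500 cells/well, DMEM + 10% FBS) were treated with substances for ~72 h at 37C; viability was read by CellTiter-Glo luminescence.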

The nature of experiment [6]: qHTS Counterscreen for compound interference against the NCATS DSHEA and TCM libraries (AID 1919978). Further: % of control where 0% means no effect. The settings on record: firefly luciferase detection reagent interference, luminescence. Put shortly:
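D-luciferin (1 uM final) or 100 mM potassium phosphate buffer alone was preincubated 15 min at RT with compounds (19.5 nM to 39.8 uM final). Luciferin detection reagent was then added and luminescence read after 30 min at RT.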

Experiment [7] can be described thus: Dual reporter qHTS for agonist of Pregnane X Receptor (hPXR) against the NCATS DSHEA and TCM libraries: Fluorescence readout (AID 1920058). Further: potency means the concentration at half of the fitted maximal effect. Put shortly:
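HepG2 hPXR-Luc, 2000 cells/well, 5 h attach; cpds ~24 h, 37 °C/5% CO2; CellTiter-Fluor 1 h; fluor. Ex/Em 405/540 nm = viability.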

Experiment [8] has as its target Cytochrome P450 2D6 (Homo sapiens) (UniProt P10635). As to the kind of experiment: qHTS for inhibitors of CYP2D6 against the NCATS DSHEA and TCM libraries (AID 1919972). Further: on the % scale 0 is the no-effect control and ±100 the full control effect. Put shortly:
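Luminescent P450-Glo read-out of CYP2D6 turnover of a luciferin substrate after NADPH-driven reaction of 30-45 min at room temperature. Compounds were first preincubated 15 min with enzyme at titrated concentrations; quinidine was the intraplate control.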

Experiment [9] has as its target Cytochrome P450 2C19 (Homo sapiens) (UniProt P33261). As to the kind of experiment: qHTS for inhibitors of CYP2C19 against the NCATS DSHEA and TCM libraries (AID 1919974).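 Further: luminescence from luciferin released by CYP2C19 oxidation of a pro-luciferin substrate.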 Further: potency means the concentration at half of the fitted maximal effect. Summed up: as §2
Experiment [10] concerns the target Cytochrome P450 1A2 (Homo sapiens) (UniProt P05177). Briefly: qHTS for inhibitors of CYPIA2 against the NCATS DSHEA and TCM libraries (AID 1919976).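 Further: light from luciferin formed by CYP1A2 from a pro-luciferin substrate; series mostly up to about 37 µM; on the % scale 0 is the no-effect control and ±100 the full control effect.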 Put shortly:
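CYP1A2 + luciferin substrate, 100 mM KPO4-type buffer; cmpd 15 min RT; 1x NADPH regen, 30-45 min RT dark; detection reagent 30 min RT; luminescence. Minus-enzyme wells as background; furafylline intraplate control.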

Chain of Cytochrome P450 2C9 (Homo sapiens) (P11712 whole entry, looked up): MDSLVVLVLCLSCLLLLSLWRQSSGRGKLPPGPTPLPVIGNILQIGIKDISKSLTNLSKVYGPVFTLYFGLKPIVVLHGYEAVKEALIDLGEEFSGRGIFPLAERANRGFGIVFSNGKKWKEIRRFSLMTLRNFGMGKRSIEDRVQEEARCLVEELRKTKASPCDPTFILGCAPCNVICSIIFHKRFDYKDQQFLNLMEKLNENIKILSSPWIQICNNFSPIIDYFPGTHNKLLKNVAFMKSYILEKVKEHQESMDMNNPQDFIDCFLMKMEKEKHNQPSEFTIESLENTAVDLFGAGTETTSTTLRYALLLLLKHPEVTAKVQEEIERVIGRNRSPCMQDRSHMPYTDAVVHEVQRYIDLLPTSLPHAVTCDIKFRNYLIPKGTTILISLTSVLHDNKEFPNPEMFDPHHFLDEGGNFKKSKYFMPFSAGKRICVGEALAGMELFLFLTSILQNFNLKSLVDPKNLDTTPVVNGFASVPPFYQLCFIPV
Chain of Cytochrome P450 3A4 (Homo sapiens) (P08684 whole entry, looked up, canonical isoform): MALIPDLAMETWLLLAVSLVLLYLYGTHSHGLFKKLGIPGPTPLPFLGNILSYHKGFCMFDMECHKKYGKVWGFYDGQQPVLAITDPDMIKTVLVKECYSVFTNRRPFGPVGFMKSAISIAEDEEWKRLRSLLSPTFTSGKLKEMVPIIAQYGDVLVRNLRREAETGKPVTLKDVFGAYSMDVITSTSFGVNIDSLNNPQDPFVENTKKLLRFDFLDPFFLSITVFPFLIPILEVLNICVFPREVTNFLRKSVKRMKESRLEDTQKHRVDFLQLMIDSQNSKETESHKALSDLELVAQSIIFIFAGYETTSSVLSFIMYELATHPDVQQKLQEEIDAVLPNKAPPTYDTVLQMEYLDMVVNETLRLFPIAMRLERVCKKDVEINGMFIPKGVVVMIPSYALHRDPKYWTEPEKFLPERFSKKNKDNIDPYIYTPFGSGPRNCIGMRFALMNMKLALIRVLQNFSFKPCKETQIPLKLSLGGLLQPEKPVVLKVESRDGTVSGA
Chain of Cytochrome P450 2D6 (Homo sapiens) (P10635 whole entry, looked up): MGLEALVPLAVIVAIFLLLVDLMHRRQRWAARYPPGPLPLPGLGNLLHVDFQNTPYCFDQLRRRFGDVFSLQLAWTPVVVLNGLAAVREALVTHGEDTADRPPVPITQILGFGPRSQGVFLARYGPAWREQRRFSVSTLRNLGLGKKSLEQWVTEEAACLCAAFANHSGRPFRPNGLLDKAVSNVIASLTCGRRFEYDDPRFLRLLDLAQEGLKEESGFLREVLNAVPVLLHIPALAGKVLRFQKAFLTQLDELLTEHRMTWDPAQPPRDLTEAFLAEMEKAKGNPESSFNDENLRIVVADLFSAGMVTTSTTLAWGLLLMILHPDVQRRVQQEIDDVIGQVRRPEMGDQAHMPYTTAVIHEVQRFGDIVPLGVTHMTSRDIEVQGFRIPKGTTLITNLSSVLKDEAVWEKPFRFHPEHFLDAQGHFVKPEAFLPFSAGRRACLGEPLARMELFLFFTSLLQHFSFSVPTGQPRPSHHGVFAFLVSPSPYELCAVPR
Chain of Cytochrome P450 2C19 (Homo sapiens) (P33261 whole entry, looked up): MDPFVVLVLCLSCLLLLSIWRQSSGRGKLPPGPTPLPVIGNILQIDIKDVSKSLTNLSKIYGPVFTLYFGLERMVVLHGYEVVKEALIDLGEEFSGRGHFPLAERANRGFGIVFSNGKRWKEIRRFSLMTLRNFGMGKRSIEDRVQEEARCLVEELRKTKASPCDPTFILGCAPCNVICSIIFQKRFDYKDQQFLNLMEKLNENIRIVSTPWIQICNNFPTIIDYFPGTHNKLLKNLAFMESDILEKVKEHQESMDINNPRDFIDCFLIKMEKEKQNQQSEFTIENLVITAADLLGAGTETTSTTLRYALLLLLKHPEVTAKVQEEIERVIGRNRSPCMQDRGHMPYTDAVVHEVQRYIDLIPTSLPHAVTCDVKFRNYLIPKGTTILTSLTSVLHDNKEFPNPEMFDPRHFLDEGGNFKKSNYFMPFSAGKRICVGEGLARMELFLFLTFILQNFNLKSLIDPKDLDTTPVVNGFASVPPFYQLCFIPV
Chain of Cytochrome P450 1A2 (Homo sapiens) (P05177 whole entry, looked up): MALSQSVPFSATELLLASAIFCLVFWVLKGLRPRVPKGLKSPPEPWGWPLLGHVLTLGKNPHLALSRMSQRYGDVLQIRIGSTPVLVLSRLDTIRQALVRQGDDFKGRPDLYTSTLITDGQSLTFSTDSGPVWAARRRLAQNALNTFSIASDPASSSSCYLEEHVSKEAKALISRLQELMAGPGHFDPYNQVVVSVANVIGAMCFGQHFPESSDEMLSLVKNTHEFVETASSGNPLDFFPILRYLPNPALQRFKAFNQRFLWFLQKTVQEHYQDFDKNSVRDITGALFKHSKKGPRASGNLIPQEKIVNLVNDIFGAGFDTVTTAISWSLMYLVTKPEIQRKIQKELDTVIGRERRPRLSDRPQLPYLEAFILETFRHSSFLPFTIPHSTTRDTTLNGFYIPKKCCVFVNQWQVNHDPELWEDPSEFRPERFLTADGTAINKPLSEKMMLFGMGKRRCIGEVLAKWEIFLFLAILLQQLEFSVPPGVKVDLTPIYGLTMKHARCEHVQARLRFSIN

With `CCC[C@H](N[C@@H](C)C(=O)N1[C@@H]2CCCC[C@H]2C[C@H]1C(=O)O)C(=O)OCC`, the Potency entry in experiment [1] is “inactive”.
Take `Nc1[nH]nc2nnc(-c3c(-c4ccccc4)nn4ccccc34)cc12`: the Potency in experiment [2] was 0.235 µM (active); in [1], 0.166 µM (active).
As for `CC(C)(F)C[C@H](N[C@@H](c1ccc(-c2ccc(S(C)(=O)=O)cc2)cc1)C(F)(F)F)C(=O)NC1(C#N)CC1`, the Potency entry in experiment [2] and in [1] was “inactive” in each case.
In the case of `O=c1[nH]nc(OCCCc2ccc(Cl)cc2)c(NCc2cccnc2)c1Br`, the results for the Potency in experiment [2] and in experiment [1] were 5.26 µM (active) and 20.9 µM (active), respectively.
With `COc1ccc(Cn2ccc3ccc(C(=O)NO)cc32)cc1`, the Potency result in experiment [1] was “inactive”.
As to `NC(=O)c1ccc(N(C(N)=O)c2c(F)cccc2F)nc1-c1ccc(F)cc1F`, the Potency entry in experiment [2] and in [1] was “inactive” each time.
With `CO[C@H]1/C=C\O[C@@]2(C)Oc3c(C)c(O)c4c(O)c(c5c(nc6cc(C)ccn65)c4c3C2=O)NC(=O)C(C)=CC=C[C@H](C)[C@H](O)[C@@H](C)[C@@H](O)[C@@H](C)[C@H](OC(C)=O)[C@H]1C`, the Potency result in experiment [2] and in [1] was “inactive” throughout.
In the case of `N#Cc1ccc(Oc2ccc3c(c2)COB3O)cc1`, in experiment [1], the Potency entry was “inactive”.
Turning to `CN1c2ccccc2C(=O)N2CCc3c([nH]c4ccccc34)C21` (stereo not drawn), the values for the Potency in experiment [2] and in experiment [1] were 2.96 µM (active) and 3.32 µM (active), respectively.
Take `O=C1NC(=O)C(=Cc2ccc(-c3ccc(F)cc3O)o2)S1`: the Potency result in [1] was “inactive”.
With `CN1CCN(c2ncc(-c3cc(Cl)cc(Cl)c3Cl)c(N)n2)CC1`, the Potency result in experiment [1] was “inactive”.
Turning to `Clc1ccc(COC(Cn2ccnc2)c2ccc(Cl)cc2Cl)c(Cl)c1` (stereo not drawn), the Potency in experiment [2] is 23.5 µM (active); in [1] it was 20.9 µM (active).
The matching figures for `COc1nc(C)cnc1NS(=O)(=O)c1cccnc1-c1ccc(-c2nnco2)cc1`: “inactive” and “inactive”.
As to `Cc1cc(CS(=O)(=O)c2ccccc2)cc(OCc2ccc(CN3CCC[C@H]3CO)cc2)c1`, the Potency result in [1] was “inactive”.
Still for that read-out and setting: then `CN(C)c1ccccc1CN1CCCN(Cc2ccccc2N(C)C)C1c1ccncc1`, with “inactive”.
With `Cc1cc2nc3c(=O)[nH]c(=O)nc-3n(CC(O)C(O)C(O)CO)c2cc1C` (stereo not drawn), the Potency result in experiment [2] and in experiment [4] was “inactive” each time. For the same compound, the Potency in experiment [1] was 5.9 µM (active); in experiment [7], 28.2 µM (active). Also, the result in [3] and in experiment [5] was inactive. Also, the max response in experiment [6] was 1.01%.
Turning to `C[C@@H]1O[C@@H](O[C@H]2CC[C@@]3(C)[C@H](CC[C@@H]4[C@H]3C[C@@H](O)[C@]3(C)[C@@H](C5=CC(=O)OC5)CC[C@]43O)C2)C[C@H](O)[C@@H]1O[C@H]1C[C@H](O)[C@H](O[C@H]2C[C@H](O)[C@@H](O)[C@@H](C)O2)[C@H](C)O1` (stereo in doubt), the Potency is 0.191 µM (active) in experiment [2] and 0.0959 µM (active) in experiment [1].
Take `CN(C)CCN(C)C(=O)c1ccc(NC(=O)Nc2ccc(-c3nc(N4CCOCC4)c4ccn(CC(F)(F)F)c4n3)cc2)cc1`: the Potency is 0.0372 µM (active) in experiment [2] and 0.0148 µM (active) in experiment [1].
As to `O=C(C=Cc1ccc(O)cc1)c1ccc(O)cc1O`, the Potency is 10.5 µM (active) in [2] and 14.8 µM (active) in [1].
Consider `OC[C@H]1O[C@@H](OCCc2ccc(O)cc2)[C@H](O)[C@@H](O)[C@H]1O`, for which the Potency entry in [2], in [4], in experiment [9] and in experiment [7] was “inactive” throughout. Besides, the compound was classed as inactive in experiment [3], in [8], in experiment [5] and in experiment [10]. Moreover, in experiment [6], the max response was 1.11%.
In the case of `Cn1c(=O)c(Oc2ccc(F)cc2F)cc2cnc(NC3CCOCC3)nc21`, the Potency entry in [1] was “inactive”.
Take `CO[C@H]1C=CO[C@@]2(C)Oc3c(C)c(O)c4c(O)c(c(C=NN5CCN(C)CC5)c(O)c4c3C2=O)NC(=O)C(C)=CC=C[C@H](C)[C@H](O)[C@@H](C)[C@@H](O)[C@@H](C)[C@H](OC(C)=O)[C@H]1C`: the Potency result in experiment [1] was “inactive”.
Regarding `O=c1cc(-c2ccc(O)c(O)c2)oc2cc(O)cc(O)c12`, the result in experiment [8] and in [5] was inactive. In addition, the Potency is 11.2 µM (active) in experiment [4] and 7.94 µM (active) in experiment [9]. For the same compound, the max response in experiment [6] was -0.391%. Also, the Potency result in [7] was “inactive”.
